{"source": "PubChem BioAssay (EPA / NIEHS)", "note": "Inconclusive results are not listed. Calls of active or inactive are those of the source. The calls were made as follows: active = hit-call score of the fitted dose curve at least 0.9, where 1 is the maximum; inconclusive = response in the unintended direction; inactive = score below 0.9.", "data": [{"target": "human Protein Tyrosine Phosphatase Non-receptor Type 6 (PTPN6), PTPN6 (gene 5777) (UniProt P29350)", "sequence (P29350 whole entry, looked up)": "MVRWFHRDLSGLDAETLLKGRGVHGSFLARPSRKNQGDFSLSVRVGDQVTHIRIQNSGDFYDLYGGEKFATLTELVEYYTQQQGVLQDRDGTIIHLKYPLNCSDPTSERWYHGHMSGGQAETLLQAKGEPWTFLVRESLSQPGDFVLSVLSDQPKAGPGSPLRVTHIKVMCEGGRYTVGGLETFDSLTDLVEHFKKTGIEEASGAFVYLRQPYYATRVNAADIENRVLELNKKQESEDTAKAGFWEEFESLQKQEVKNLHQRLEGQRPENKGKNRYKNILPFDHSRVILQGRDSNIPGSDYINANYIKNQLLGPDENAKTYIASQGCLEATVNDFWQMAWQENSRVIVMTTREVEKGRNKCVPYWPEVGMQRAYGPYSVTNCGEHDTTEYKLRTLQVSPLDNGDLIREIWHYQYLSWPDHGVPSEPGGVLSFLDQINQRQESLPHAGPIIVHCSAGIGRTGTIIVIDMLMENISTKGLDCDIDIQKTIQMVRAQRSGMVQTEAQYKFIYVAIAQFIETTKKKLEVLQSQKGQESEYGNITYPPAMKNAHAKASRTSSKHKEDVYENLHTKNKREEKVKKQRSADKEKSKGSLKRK", "experiment": "NVS_ENZ_hPTPN6: NovaScreen (NVS) Enzymatic Assay for human Protein Tyrosine Phosphatase Non-receptor Type 6 (PTPN6) (AID 2283210)", "outline": "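Recombinant human PTPN6 from SF9 cells, enzyme activity followed by fluorescence after mobility-shift separation of substrate and product at 1.33 h. Chemicals first tested at a single 25 uM in duplicate, then confirmed across concentration series; loss of signal relative to DMSO.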", "values": [{"compound": "COS(C)(=O)=O", "outcome": "inactive"}, {"compound": "C=CN1CCCC1=O", "outcome": "inactive"}, {"compound": "O=C(O)c1cccc(C(=O)O)c1", "outcome": "inactive"}, {"compound": "NC(=O)NN=Cc1ccc([N+](=O)[O-])o1", "AC50": "10.9 µM (active)"}, {"compound": "c1ccc2ncccc2c1", "outcome": "inactive"}, {"compound": "O=C(O)[C@H](O)[C@@H](O)C(=O)O", "outcome": "inactive"}, {"compound": "NNC(=O)c1ccncc1", "outcome": "inactive"}, {"compound": "NC(=O)N1c2ccccc2C=Cc2ccccc21", "outcome": "inactive"}]}, {"target": "human Rho Associated Coiled-coil Containing Protein Kinase 1 (ROCK1), ROCK1 (gene 6093) (UniProt Q13464)", "sequence (Q13464 whole entry, looked up)": "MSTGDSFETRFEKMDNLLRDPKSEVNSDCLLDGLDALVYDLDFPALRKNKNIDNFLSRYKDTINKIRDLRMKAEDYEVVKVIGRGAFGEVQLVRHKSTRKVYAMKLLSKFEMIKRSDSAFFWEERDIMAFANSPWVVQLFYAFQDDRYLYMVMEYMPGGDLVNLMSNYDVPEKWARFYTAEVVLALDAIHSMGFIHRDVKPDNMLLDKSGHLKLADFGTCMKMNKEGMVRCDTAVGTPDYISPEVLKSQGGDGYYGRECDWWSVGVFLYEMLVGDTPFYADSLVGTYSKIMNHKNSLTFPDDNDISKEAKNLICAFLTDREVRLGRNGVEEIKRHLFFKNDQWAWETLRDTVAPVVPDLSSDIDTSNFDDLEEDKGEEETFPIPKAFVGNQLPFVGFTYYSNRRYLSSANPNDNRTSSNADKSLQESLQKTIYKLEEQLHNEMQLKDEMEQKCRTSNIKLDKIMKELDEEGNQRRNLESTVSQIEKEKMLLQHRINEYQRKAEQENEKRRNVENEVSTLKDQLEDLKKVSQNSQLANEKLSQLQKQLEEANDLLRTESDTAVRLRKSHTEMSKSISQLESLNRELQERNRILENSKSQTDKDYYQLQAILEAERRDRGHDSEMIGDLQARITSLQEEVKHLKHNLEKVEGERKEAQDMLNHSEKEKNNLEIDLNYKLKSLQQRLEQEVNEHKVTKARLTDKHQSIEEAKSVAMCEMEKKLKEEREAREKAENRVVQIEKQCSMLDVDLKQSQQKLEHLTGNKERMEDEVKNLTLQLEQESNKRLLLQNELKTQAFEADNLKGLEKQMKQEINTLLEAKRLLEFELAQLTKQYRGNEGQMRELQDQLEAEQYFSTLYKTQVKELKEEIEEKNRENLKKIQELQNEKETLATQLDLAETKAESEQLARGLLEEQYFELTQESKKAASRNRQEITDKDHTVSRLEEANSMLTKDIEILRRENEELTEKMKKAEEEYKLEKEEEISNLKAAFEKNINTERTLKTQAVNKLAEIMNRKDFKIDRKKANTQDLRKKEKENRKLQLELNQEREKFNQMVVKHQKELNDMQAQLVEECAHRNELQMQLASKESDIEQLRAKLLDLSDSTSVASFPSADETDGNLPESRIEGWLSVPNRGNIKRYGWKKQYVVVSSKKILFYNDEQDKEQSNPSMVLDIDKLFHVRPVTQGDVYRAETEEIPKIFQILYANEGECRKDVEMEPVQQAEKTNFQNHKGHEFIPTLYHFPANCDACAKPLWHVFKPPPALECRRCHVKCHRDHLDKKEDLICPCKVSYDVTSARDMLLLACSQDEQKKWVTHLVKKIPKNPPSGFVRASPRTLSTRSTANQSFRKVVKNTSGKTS", "experiment": "NVS_ENZ_hROCK1: NovaScreen (NVS) Enzymatic Assay for human Rho Associated Coiled-coil Containing Protein Kinase 1 (ROCK1) (AID 2283214)", "outline": "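Compounds first run in duplicate at 25 uM against recombinant human ROCK1, then followed in concentration series. Kinase activity was read 1 h post-dosing by fluorescence with mobility-shift separation, as signal loss relative to DMSO.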", "values": [{"compound": "CC(=O)c1ccccc1", "outcome": "inactive"}, {"compound": "CCN(CC)C(=S)SSC(=S)N(CC)CC", "outcome": "inactive"}, {"compound": "CCCc1ccccc1", "outcome": "inactive"}]}, {"target": "human Protein Tyrosine Phosphatase Receptor Type M (PTPRM), PTPRM (gene 5797) (UniProt P28827)", "sequence (P28827 whole entry, looked up)": "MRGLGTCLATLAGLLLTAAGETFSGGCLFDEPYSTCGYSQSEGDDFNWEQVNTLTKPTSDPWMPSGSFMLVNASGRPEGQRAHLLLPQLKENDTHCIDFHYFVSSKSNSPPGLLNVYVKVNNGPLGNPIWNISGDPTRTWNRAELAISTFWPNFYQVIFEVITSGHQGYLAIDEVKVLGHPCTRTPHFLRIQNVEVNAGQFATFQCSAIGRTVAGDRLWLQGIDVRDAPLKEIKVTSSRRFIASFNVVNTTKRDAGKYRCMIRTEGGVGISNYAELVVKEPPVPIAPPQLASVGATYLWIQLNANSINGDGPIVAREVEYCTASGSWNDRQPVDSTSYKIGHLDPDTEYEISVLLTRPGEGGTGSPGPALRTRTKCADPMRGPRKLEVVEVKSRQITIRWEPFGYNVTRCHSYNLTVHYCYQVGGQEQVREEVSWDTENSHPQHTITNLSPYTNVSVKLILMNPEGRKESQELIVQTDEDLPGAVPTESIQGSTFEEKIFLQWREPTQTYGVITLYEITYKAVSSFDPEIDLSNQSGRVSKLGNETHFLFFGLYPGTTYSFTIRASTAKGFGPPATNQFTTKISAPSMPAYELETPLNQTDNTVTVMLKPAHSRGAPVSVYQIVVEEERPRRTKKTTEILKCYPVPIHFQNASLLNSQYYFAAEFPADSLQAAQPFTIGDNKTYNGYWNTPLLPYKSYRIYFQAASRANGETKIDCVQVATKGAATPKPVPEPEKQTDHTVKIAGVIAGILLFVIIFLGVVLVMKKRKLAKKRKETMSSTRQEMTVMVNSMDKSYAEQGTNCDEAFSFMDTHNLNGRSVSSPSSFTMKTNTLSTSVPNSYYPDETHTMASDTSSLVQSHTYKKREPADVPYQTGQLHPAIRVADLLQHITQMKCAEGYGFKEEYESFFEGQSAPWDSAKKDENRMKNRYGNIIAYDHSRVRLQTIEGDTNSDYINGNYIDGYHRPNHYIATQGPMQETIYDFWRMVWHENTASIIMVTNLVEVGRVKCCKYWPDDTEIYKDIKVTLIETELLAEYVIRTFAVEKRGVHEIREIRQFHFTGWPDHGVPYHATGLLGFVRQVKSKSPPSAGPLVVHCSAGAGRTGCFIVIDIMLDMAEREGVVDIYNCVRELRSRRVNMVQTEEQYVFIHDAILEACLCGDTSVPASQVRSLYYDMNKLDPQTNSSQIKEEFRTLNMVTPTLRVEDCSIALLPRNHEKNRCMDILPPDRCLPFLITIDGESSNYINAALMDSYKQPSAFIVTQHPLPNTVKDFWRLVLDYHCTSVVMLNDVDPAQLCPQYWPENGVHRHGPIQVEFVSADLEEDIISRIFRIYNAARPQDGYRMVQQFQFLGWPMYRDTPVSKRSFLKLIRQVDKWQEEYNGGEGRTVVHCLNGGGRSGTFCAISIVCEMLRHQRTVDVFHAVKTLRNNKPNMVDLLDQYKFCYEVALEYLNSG", "experiment": "NVS_ENZ_hPTPRM: NovaScreen (NVS) Enzymatic Assay for human Protein Tyrosine Phosphatase Receptor Type M (PTPRM) (AID 2283215)", "outline": "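Read-out is fluorescence after electrophoretic separation of substrate and product, taken 1.33 h post-dosing with recombinant enzyme. Compounds screened at 25 uM in duplicate, then concentration series for actives; activity as signal loss relative to DMSO.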", "values": [{"compound": "CCOc1ccc2[nH]cc(C(=O)NCc3ccccc3)c(=O)c2n1", "outcome": "inactive"}, {"compound": "c1ccc2ncccc2c1", "outcome": "inactive"}, {"compound": "NC(=O)N1c2ccccc2C=Cc2ccccc21", "outcome": "inactive"}]}, {"target": "human Sirtuin 1 (SIRT1), SIRT1 (gene 23411) (UniProt Q96EB6)", "sequence (Q96EB6 whole entry, looked up)": "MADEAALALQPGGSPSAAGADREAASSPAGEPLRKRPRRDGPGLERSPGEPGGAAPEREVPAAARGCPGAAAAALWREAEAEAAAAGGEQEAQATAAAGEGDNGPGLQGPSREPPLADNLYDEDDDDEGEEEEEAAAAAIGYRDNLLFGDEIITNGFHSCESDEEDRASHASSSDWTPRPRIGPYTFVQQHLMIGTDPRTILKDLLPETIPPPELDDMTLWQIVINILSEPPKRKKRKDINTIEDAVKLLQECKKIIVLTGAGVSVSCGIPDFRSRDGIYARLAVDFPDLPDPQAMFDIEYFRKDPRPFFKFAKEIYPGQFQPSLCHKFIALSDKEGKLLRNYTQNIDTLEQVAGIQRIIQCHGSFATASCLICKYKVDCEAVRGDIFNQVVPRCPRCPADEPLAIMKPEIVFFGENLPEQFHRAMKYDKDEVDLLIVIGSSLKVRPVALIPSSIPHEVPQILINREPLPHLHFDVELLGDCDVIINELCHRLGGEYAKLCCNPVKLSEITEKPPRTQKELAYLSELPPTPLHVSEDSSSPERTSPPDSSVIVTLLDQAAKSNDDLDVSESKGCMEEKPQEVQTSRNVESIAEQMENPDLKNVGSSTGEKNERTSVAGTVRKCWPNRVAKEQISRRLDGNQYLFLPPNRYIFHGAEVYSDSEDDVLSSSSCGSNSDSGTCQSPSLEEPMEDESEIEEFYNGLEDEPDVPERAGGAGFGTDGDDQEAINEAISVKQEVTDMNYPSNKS", "experiment": "NVS_ENZ_hSIRT1: NovaScreen (NVS) Enzymatic Assay for human Sirtuin 1 (SIRT1) (AID 2283219)", "outline": "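Cell-free recombinant SIRT1 with a fluorescent substrate; substrate and product separated by electrophoretic mobility shift and read by fluorescence intensity, 1 h after dosing. Primary screen at 25 uM in duplicate; hits re-run in concentration-response up to 50 uM, relative to DMSO.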", "values": [{"compound": "CC(=O)c1ccccc1", "outcome": "inactive"}, {"compound": "Cn1cc[nH]c1=S", "outcome": "inactive"}, {"compound": "CC(C)c1nnc2ccc(-c3ocnc3-c3cc(F)ccc3F)cn12", "outcome": "inactive"}, {"compound": "CCN(CC)C(=S)SSC(=S)N(CC)CC", "outcome": "inactive"}, {"compound": "NC(N)=O", "outcome": "inactive"}, {"compound": "CCCCCCOC(=O)CC(CC(=O)OCCCCCC)(OC(=O)CCC)C(=O)OCCCCCC", "outcome": "inactive"}, {"compound": "COCc1nnc(-c2ccc[n+]([O-])c2)n1-c1c(Cl)c(Cl)cc2[nH]c(=O)c(=O)[nH]c12", "outcome": "inactive"}, {"compound": "NNC(=O)c1ccncc1", "outcome": "inactive"}]}]}
